The results in this text go back to PubChem BioAssay AID793 (The Scripps Research Institute Molecular Screening Center, 2007).

Out of some 140,000 compounds screened, about 1,400 (1%) were called active. The full list was thinned out, with actives kept by preference. A number with no mark means an inactive call. No stated cut-off is given here; in the data, active means inhibition above about 17%; inactive means the rest.

The target of the test is Neuropeptide Y receptor type 2 (Homo sapiens) (UniProt P49146). The test can be described thus: NPY-Y2 receptor antagonists, primary screen, cell-based (AID 793).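 Further: 0% = vehicle with agonist challenge and 100% = reference antagonist with challenge.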 The following applies: NPY-Y2 expressing cells, antagonist mode; at 2.7 µM; hits give high values.
Neuropeptide Y receptor type 2 (Homo sapiens), sequence (P49146 whole entry, looked up): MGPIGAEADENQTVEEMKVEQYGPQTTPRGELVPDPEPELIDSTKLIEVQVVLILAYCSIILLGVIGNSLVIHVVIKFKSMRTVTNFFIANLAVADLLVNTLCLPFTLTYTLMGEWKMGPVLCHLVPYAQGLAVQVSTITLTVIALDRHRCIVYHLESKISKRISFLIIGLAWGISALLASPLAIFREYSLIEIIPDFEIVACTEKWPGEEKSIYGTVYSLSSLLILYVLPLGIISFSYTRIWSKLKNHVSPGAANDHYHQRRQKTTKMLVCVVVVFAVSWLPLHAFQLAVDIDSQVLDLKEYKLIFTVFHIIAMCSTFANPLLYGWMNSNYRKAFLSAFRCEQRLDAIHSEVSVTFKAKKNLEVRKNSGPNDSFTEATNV
For `CCOc1ccc(NC(=O)c2ccc(CSc3nnnn3C)cc2)cc1`, the inhibition is 1.22%.
For the compound `O=S(=O)(NCCSc1ccccn1)c1ccc(Cl)cc1`, the inhibition is 6%.
As for `Cc1ccc(N(NC(=O)C(C)(C)O)C(=O)c2ccccc2)cc1C`, the inhibition is 2.31%.
The same measure for `Cc1ccc(NC(=O)CN2CCC3(O)CCCCC3C2c2ccc3c(c2)OCO3)c(C)c1` (stereo not given): 21.3% (active).
`COc1ccc(-c2nn(-c3ccccc3)cc2C(=O)Nc2nc(CC(C)=O)ns2)cc1`: the inhibition was -0.9%.
The same measure for `Cc1ccc(O)c(CNc2nc3ccccc3n2C)c1`: -2.2%.
For `CCOc1ccc(C(O)Cn2c(=N)n(CCN3CCCCC3)c3ccccc32)cc1` (stereo not given) the value was 18.8% (active); for `COC(=O)c1ccc(CSc2nncn2C)cc1`, 3.48%; for `CN(C)CCCO/N=C(\c1ccccc1)c1ccncc1`, 0.64%.
On to `Nc1nc(SCc2ccc([N+](=O)[O-])cc2)c2ncn(C3OC(CO)C(O)C3O)c2n1` (stereo not given), for which the inhibition was 1.64%.
As for `CCOc1ccc(S(=O)(=O)NCCSc2ccccc2)cc1`, the inhibition was 20.6% (active).
For `Cc1cccc(C)c1NC(=O)C(c1ccccc1)N1CC(=O)Nc2ccccc21` (stereo not given) the value was 1.93%; for `O=C(COC(=O)/C(=C/c1cccs1)c1cccs1)NCc1ccccc1Cl`, 5.33%; for `Cc1cc(C(=O)N/N=C/c2cc([N+](=O)[O-])cc(C)c2O)n[nH]1`, 9.9%.
The same measure for `COc1ccc(Cn2c(-c3ccc(Cl)cc3)c[n+]3ccccc23)cc1`: 1.35%.
As for `CCOC(=O)C(C)Sc1nc2ccccc2c(=O)n1CC1CCCCC1` (stereo not given), the inhibition was 18.5% (active).
The same measure for `COC(=O)c1cc(C(=O)CSc2nc(C)cc(C)n2)ccc1O`: 4.06%; for `CCCn1c(C(O)c2cc(OC)ccc2OC)nc2ccccc21` (stereo not given): 4.69%; for `c1cncc(-c2nnc3n2C2(CCCCC2)Cc2ccccc2-3)c1`: 1.77%.
The same measure for `COCCn1c(-c2ccc(OC)c(OC)c2)nc2ccccc21`: 1.52%; for `Cc1ccc2c(c1)C(c1ccccc1)N(C(=O)c1ccc(S(=O)(=O)N3CCOCC3)cc1)CC(=O)N2` (stereo not given): 0.56%.
In the case of `CN(C)CCNC(=O)/C(=C/c1cccc([N+](=O)[O-])c1)NC(=O)c1ccccc1`, the inhibition is 1.28%.
The same measure for `CCCn1c(N)c(C(=O)CSc2nnc(-c3cccnc3)n2-c2ccc(C)cc2C)c(=O)[nH]c1=O`: 2.5%; for `CC(=O)c1c(Nc2ccccc2)sc(C(=O)c2ccccc2)c1C`: 14.2%; for `COc1ccc(N2CCN(Cc3nnc(-c4ccccc4)o3)CC2)cc1`: 3.16%.
The same measure for `Cc1ccc(/C=N/NC(=O)c2sccc2OCc2ccc(F)cc2)cc1`: 25.7% (active); for `c1ccc(-c2cc3c(NCC4COc5ccccc5O4)ncnc3s2)cc1` (stereo not given): 22.8% (active).
For `CCCOc1ccc(C(=O)C(CCC(CNCC)C(=O)c2ccc(OCCC)cc2)CNCC)cc1` (stereo not given), the inhibition was 30.9% (active).
Take `NC(=O)CC[C@@H]1NC(=O)[C@@H]2CCCN2C(=O)c2cc([N+](=O)[O-])cc(F)c2NCCC[C@@H](C(N)=O)NC1=O`: the inhibition was -1.38%.
For `N#Cc1ccc(C(c2nnnn2CCc2ccccc2)N2CCCCCC2)cc1` (stereo not given) the value was 17.9% (active); for `Cc1ccc(C(CC(=O)O)Nc2nc(N3CCCCC3)nc(N3CCCCC3)n2)cc1` (stereo not given), 1.53%.
The same measure for `CCCCC1S/C(=N/N=C/c2cccs2)NC1=O` (stereo not given): 2.47%; for `Cc1ccc(S(=O)(=O)N2CCN(CC(=O)N/N=C/c3ccc(Br)s3)CC2)cc1`: -1.25%; for `CCS(=O)(=O)n1nc(-c2ccccc2)nc1SCc1ccccc1`: 11.5%.
Regarding `Cc1nc2c(C(=O)NCc3cccs3)cnn2c(C)c1Cc1ccc(F)cc1`, the inhibition is 11.8%.
With `O=C(NC(Nc1nc2ccc([N+](=O)[O-])cc2s1)(C(F)(F)F)C(F)(F)F)c1ccccc1`, the inhibition is 29.6% (active).
For `Cc1cc(C)nc(NC(=O)c2cccc([N+](=O)[O-])c2)c1` the value was 2.05%; for `CCCCN(CC)C(=O)c1ccccc1Oc1ccccc1`, 9.08%; for `COc1cccc(NC(=O)CC(c2ccc(OC(C)C)cc2)c2ccccc2OC)c1` (stereo not given), 4.56%.
For `CCOc1ccc(NC(=S)NC(=O)/C=C/c2ccc(OC)cc2)c([N+](=O)[O-])c1` the value was 0.55%.
As for `CCNc1ccc(C(=O)OCC(=O)N2c3ccccc3NC(=O)C2(C)C)cc1[N+](=O)[O-]`, the inhibition was 0.27%.
For `c1ccc(-c2oc3ncnc(N4CCOCC4)c3c2-c2ccccc2)cc1`, the inhibition is 4.38%.
For `COc1ccccc1Nc1ncnc2c1oc1ccccc12` the value was 19.4% (active); for `NC(=O)CC[C@@H]1NC(=O)[C@H](CO)NC(=O)c2cc([N+](=O)[O-])cc(I)c2NCC[C@@H](C(N)=O)NC1=O`, 0.11%.
On to `N=c1n(Cc2ccc(Cl)cc2)c2ccccc2n1CC(O)c1ccco1` (stereo not given), for which the inhibition is 18.4% (active).
In the case of `Cc1[nH]c2ccccc2c1C(=O)COC(=O)c1c(-c2ccccc2)noc1C`, the inhibition was -0.4%.
For `CNC(=S)N/N=C/c1ccc(OCc2ccccc2)c(Br)c1` the value was 6.18%; for `Cc1ccc(Sc2cc(N3CCOCC3)nc(-c3ccccc3)n2)cc1`, -0.14%.
For `COc1ccc(/C=C/C(=O)NC(=S)NN2CCCCC2c2cccnc2)cc1` (stereo not given), the inhibition is 44% (active).
For `S=C(NCC1COc2ccccc2O1)Nc1ccc(Br)cc1` (stereo not given) the value was 6.55%.
As for `Cc1ccccc1N1CCN(CCCOc2ccc3c(C)cc(=O)oc3c2)CC1`, the inhibition was 22.1% (active).
Consider `O=C(/C=C/c1cnc2ccccc2n1)NC1CCCCCC1`, for which the inhibition was 5.1%.
Consider `O=C(Nc1ccc(N2C(=O)c3cccc4cccc(c34)C2=O)cc1)c1ccc(N2CCCCC2)c([N+](=O)[O-])c1`, for which the inhibition was 0.97%.
For `Cn1c(=O)c2c(nc(SCC(=O)Nc3ccccc3N3CCCCC3)n2C)n(C)c1=O` the value was 3.41%; for `O=[N+]([O-])c1ccc(N2CCN(c3ccc(O)cc3)CC2)c(Cl)c1`, -2.81%; for `COCCNC(=O)c1onc(CSc2cccc(C)c2)c1C(=O)O`, 5.73%.
Turning to `CCC(=O)Nc1nc2ccccc2n1Cc1ccccc1C`, the inhibition was 3.41%.
The same measure for `Cc1nc(SCc2ccc(F)cc2)c([N+](=O)[O-])[nH]1`: 6.36%.
The same measure for `Cc1ccc(-n2nc3c(c2NC(=O)CCC2CCCCC2)CS(=O)C3)cc1` (stereo not given): 6.05%; for `Cc1cc(C)cc(OCC(=O)Nc2nc3ccc([N+](=O)[O-])cc3s2)c1`: 1.9%; for `Cc1ccc(OCC(=O)Nn2cnc3ccccc32)cc1`: 2.86%.
For `O=C(Nc1cn(-c2ccccc2)nc1-c1ccccc1)c1ccccc1`, the inhibition is 9.26%.
For `COc1ccc2c(c1)C(C)=CC(C)(C)N2C(=O)CNCc1ccc2c(c1)OCO2` the value was 26.6% (active).
`COc1cccc2c(O)cc(=O)n(C)c12`: the inhibition is 1.18%.
For `CCCC(=O)C1CCN(Cc2ccccc2)CC1` the value was 0.89%; for `Cc1nnc(NC(=O)/C=C/c2ccco2)s1`, 10.7%.
Consider `COc1ccc(NC(=O)/C(Cl)=C(/Cl)S(=O)Cc2ccc(C)cc2)cn1` (stereo not given), for which the inhibition was 52% (active).
Turning to `CC(C)N1C(=O)N(c2ccccc2)C(C)(O)CC1(C)C` (stereo not given), the inhibition is -1.03%.
The same measure for `COc1ccc(-c2noc(-c3ccc(C)cc3)n2)cc1`: 2.85%; for `CCCc1nc(SCC(=O)Nc2ccccc2OC)c2c(=O)n(C)c(=O)n(C)c2n1`: 21.6% (active); for `CCOC12CC(C)(C)CC(C)(CC3=C1C(=O)CC(C)(C)C3)C2` (stereo not given): 3.39%.
With `Cc1nn(CC(=O)Nc2ccc(N(C)C)cc2)c(C)c1[N+](=O)[O-]`, the inhibition is -0.15%.
`CCC1S/C(=N/N=C/c2ccco2)NC1=O` (stereo not given): the inhibition was 2.82%.
Regarding `COc1ccc(-c2cc(C(=O)n3cnc4ccccc43)c3ccccc3n2)cc1`, the inhibition is 58.8% (active).
`Cc1ccc(CC(=O)Nc2ccc(OC(F)F)c(Cl)c2)cc1C`: the inhibition was 1.54%.
The same measure for `O=C(Nc1cccc(S(=O)(=O)N2CCCCC2)c1)c1ccc2c(c1)OCO2`: 3.64%.
The same measure for `CN1CCN(C(=O)Cn2c(C(F)(F)F)nc3ccccc32)CC1`: -1.96%; for `OCC(CO)(CO)NCc1ccc(-c2ccccc2)cc1`: 4.54%; for `Cc1cc(C)nc(-n2ncc3c2CC(c2ccc(C(C)C)cc2)CC3=O)n1` (stereo not given): 24.9% (active).
`Cc1cc(C(=O)OCC(=O)Nc2nnc(C(C)C)s2)c2ccccc2n1`: the inhibition is 4.1%.
Take `O=C(CN1C(=O)NC2(CCCCC2)C1=O)NCCC1=CCCCC1`: the inhibition was 0.27%.
For `Cc1cc(-c2n[nH]c(=S)n2-c2ccc(C)c(C)c2)no1` the value was 3.33%; for `CCn1nc(C)c(/C=N/NC(=O)Cc2ccc(Cl)cc2)c1C`, 2.23%.
On to `Cc1ccc(CCC(=O)Nc2ncc(Cc3cc(Cl)ccc3Cl)s2)o1`, for which the inhibition is 24.4% (active).
Turning to `CCC[C@@H]1C[C@@]1(CCC)[C@@H](NC(=O)c1ccccc1)c1ccc(C(=O)OC)cc1`, the inhibition was 6.17%.
As for `CN(CC(=O)Nc1ccc(S(=O)(=O)N2CCCC2)cc1)Cc1ccc(Cl)c(Cl)c1`, the inhibition was 1.24%.
For `Cc1cccc(NC(=O)/C=C/c2ccc3c(c2)OCO3)n1` the value was 3.73%.
With `O=C(/C=C/c1ccc(F)cc1)NC(=S)NNC(=O)c1cccnc1`, the inhibition was 2.46%.
For `CCOc1ccc(S(=O)(=O)N/N=C(\C)c2ccc(Cl)c(Cl)c2Cl)cc1` the value was 17.4% (active); for `OC(COc1ccc2ccccc2c1)CN1CCOCC1` (stereo not given), 1.96%; for `CCC(C)(C)NC(=O)c1cc([N+](=O)[O-])ccc1N1CCCCC1`, 0.52%.
With `CSCc1ccc(C(=O)Nc2cc(C)cc(C)c2)cc1`, the inhibition is 3.07%.
With `CCCCC(O)(CCCC)C(=O)NN(C(=O)CCl)c1ccccc1`, the inhibition is 21.9% (active).
The same measure for `C(=C\c1ccccc1)/CSc1nnc(-c2cccnc2)n1Cc1ccco1`: 7.64%; for `CCCC/S(C)=N/S(=O)(=O)c1ccc(C)cc1` (stereo not given): 1.98%.
